From paper PMC5540273 (PLoS ONE, 2017)

test system: PDGFRA; settings: concentration: 1 μM, replicates: in singlicate; n = 1
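Also: KINOMEscan kinase panel screen.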

| SMILES | %Inh [%] |
| --- | --- |
| COc1cc2ncn(-c3cc(OCC4CCCO4)c(C(N)=O)s3)c2cc1OC (centres unmarked) [GSK204607] | 0 |
| COc1ccccc1-c1ccc2c(NC(=O)C3CC3)n[nH]c2n1 [SB-711239] | 0 |
| Cc1cccc(-c2cc(Nc3ccncc3)c3ccccc3n2)n1 [GSK223675] | 2 |
| COc1ccc(Nc2nccc(-c3cccc(NC(=O)c4cc5cc(F)ccc5[nH]4)c3)n2)cc1 [GSK1229782] | 33 |
| COc1ccc(Nc2nccc(NCCNC(=O)Nc3ccccc3F)n2)cc1 [GSK1379901] | 0 |
| NC(=O)c1nnc2ccccc2c1N | 12 |
| CC(C)(C)c1ccc(C(=O)Nc2cn3cc(Cl)ccc3n2)cc1 | 12 |
| COc1cccc(NC(=O)NC2CCN(c3ccnc(Nc4ccc(F)cc4)n3)C2)c1 (centres unmarked) [GSK1379721] | 9 |
| Cc1ccc(-c2cc(-c3c[nH]nc3-c3ccccn3)ccn2)cc1 [GW684088] | 7 |
| Cc1cc(N2Cc3ccccc3C2)nc(Nc2ccc(S(=O)(=O)N3CCOCC3)cc2)n1.Cl [GSK1669917] | 0 |
| CC(C)(C)c1ccc(C(=O)Nc2cn3cc(-c4cccnc4)ccc3n2)cc1 | 57 |
| Cc1ccccc1-n1cnc2c(N)ncnc21 [SKF-97510] | 0 |
| Fc1cccc(COc2nnc(-c3ccc4c(c3)CCO4)o2)c1 | 28 |
| Cc1ccc(C(=O)Nc2ccc(Nc3ccnc4cc(-c5ccccn5)ccc34)cc2O)cc1.Cl [GW440146] | 54 |
| CS(=O)(=O)c1ccc(-c2c(-c3ncn[nH]3)sc(N3CCOCC3)c2C#N)cc1 | 6 |
| COc1cc2nccc(Nc3ccc(NC(=O)c4ccc(C)cc4)c(O)c3)c2cc1OC.Cl [GW440132] | 12 |
| COC(=O)c1c(-c2ccccc2)c2cc(OC)ccc2c(=O)n1Cc1ccccc1 | 70 |

| SMILES | %Inh [%] |
| --- | --- |
| O=C(O)COc1ncnc2cc(-c3ccc4[nH]ncc4c3)sc12 | 45 |
| COc1ccc(C2=C(Nc3cccc(C(=O)O)c3)C(=O)NC2=O)cc1 [SB-390765] | 30 |
| CCn1c(-c2ccccn2)nc2cnccc21 [SB-736398] | 0 |
| Cn1ccc2ncnc(Oc3ccc(Nc4nc5ccccc5[nH]4)cc3)c21 | 8 |
| O=C(Nc1n[nH]c2cc(-c3cccc(F)c3F)ccc12)C1CC1 [SB-733894] | 23 |
| Clc1cc(Cl)cc(Nc2ccnc(Nc3cc(Cl)cc(Cl)c3)n2)c1 [GSK175726] | 14 |
| Cc1cccc(-c2nc(Nc3ccncc3)c3ccccc3n2)n1 [GW855857] | 0 |
| CCCc1ccc(S(=O)(=O)NC2CCN(c3ccnc(Nc4ccc(F)cc4)n3)C2)cc1 (centres unmarked) [GSK1379715] | 0 |
| COc1ccc(CNC(=O)NC2CCN(c3ccnc(Nc4cc(OC)c(OC)c(OC)c4)n3)C2)cc1 (centres unmarked) [GSK1379748] | 15 |
| Cc1c(O)cccc1Nc1ccnc2ccc(C(F)(F)F)cc12.Cl [GW466413] | 0 |
| Cc1c(Cn2ccn3c(=O)cc(N4CCOCC4)nc23)cccc1C(F)(F)F [GSK2289044] | 0 |
| COC(=O)c1c(-c2ccccc2)c2cc(C(=O)O)ccc2c(=O)n1Cc1ccccc1 | 65 |
| Cl.c1ccc(-c2n[nH]cc2-c2ccnc(-c3ccc(CN4CCOCC4)cc3)c2)nc1 [GW776245] | 0 |
| Cc1cc(NCC(c2ccccc2)c2ccccc2)nc(NCc2ccc(C(F)(F)F)cc2)n1 [GW497681] | 0 |
| COc1cccc(-c2cc(-c3c[nH]nc3-c3ccccn3)ccn2)c1 [GW680338] | 0 |
| O=C(Nc1ccccc1)Nc1cccc(Oc2ccc3nccn3n2)c1 | 98.9 |
| Nc1ncnc2[nH]c(-c3ccccc3)nc12 [AH5015] | 9 |

test system: PDGFRB; settings: concentration: 1 μM, replicates: in singlicate; n = 1

| SMILES | %Inh [%] |
| --- | --- |
| COc1cc2ncn(-c3cc(OCC4CCCO4)c(C(N)=O)s3)c2cc1OC (centres unmarked) [GSK204607] | 32 |
| COc1ccccc1-c1ccc2c(NC(=O)C3CC3)n[nH]c2n1 [SB-711239] | 0 |
| Cc1cccc(-c2cc(Nc3ccncc3)c3ccccc3n2)n1 [GSK223675] | 23 |
| COc1ccc(Nc2nccc(-c3cccc(NC(=O)c4cc5cc(F)ccc5[nH]4)c3)n2)cc1 [GSK1229782] | 61 |
| COc1ccc(Nc2nccc(NCCNC(=O)Nc3ccccc3F)n2)cc1 [GSK1379901] | 70 |
| NC(=O)c1nnc2ccccc2c1N | 9 |
| CC(C)(C)c1ccc(C(=O)Nc2cn3cc(Cl)ccc3n2)cc1 | 71 |
| COc1cccc(NC(=O)NC2CCN(c3ccnc(Nc4ccc(F)cc4)n3)C2)c1 (centres unmarked) [GSK1379721] | 42 |
| Cc1ccc(-c2cc(-c3c[nH]nc3-c3ccccn3)ccn2)cc1 [GW684088] | 22 |
| Cc1cc(N2Cc3ccccc3C2)nc(Nc2ccc(S(=O)(=O)N3CCOCC3)cc2)n1.Cl [GSK1669917] | 2 |
| CC(C)(C)c1ccc(C(=O)Nc2cn3cc(-c4cccnc4)ccc3n2)cc1 | 95.4 |
| Cc1ccccc1-n1cnc2c(N)ncnc21 [SKF-97510] | 0 |
| Fc1cccc(COc2nnc(-c3ccc4c(c3)CCO4)o2)c1 | 0 |
| Cc1ccc(C(=O)Nc2ccc(Nc3ccnc4cc(-c5ccccn5)ccc34)cc2O)cc1.Cl [GW440146] | 86 |
| CS(=O)(=O)c1ccc(-c2c(-c3ncn[nH]3)sc(N3CCOCC3)c2C#N)cc1 | 20 |
| COc1cc2nccc(Nc3ccc(NC(=O)c4ccc(C)cc4)c(O)c3)c2cc1OC.Cl [GW440132] | 69 |
| COC(=O)c1c(-c2ccccc2)c2cc(OC)ccc2c(=O)n1Cc1ccccc1 | 99.5 |

| SMILES | %Inh [%] |
| --- | --- |
| O=C(O)COc1ncnc2cc(-c3ccc4[nH]ncc4c3)sc12 | 31 |
| COc1ccc(C2=C(Nc3cccc(C(=O)O)c3)C(=O)NC2=O)cc1 [SB-390765] | 0 |
| CCn1c(-c2ccccn2)nc2cnccc21 [SB-736398] | 0 |
| Cn1ccc2ncnc(Oc3ccc(Nc4nc5ccccc5[nH]4)cc3)c21 | 0 |
| O=C(Nc1n[nH]c2cc(-c3cccc(F)c3F)ccc12)C1CC1 [SB-733894] | 51 |
| Clc1cc(Cl)cc(Nc2ccnc(Nc3cc(Cl)cc(Cl)c3)n2)c1 [GSK175726] | 21 |
| Cc1cccc(-c2nc(Nc3ccncc3)c3ccccc3n2)n1 [GW855857] | 3 |
| CCCc1ccc(S(=O)(=O)NC2CCN(c3ccnc(Nc4ccc(F)cc4)n3)C2)cc1 (centres unmarked) [GSK1379715] | 16 |
| COc1ccc(CNC(=O)NC2CCN(c3ccnc(Nc4cc(OC)c(OC)c(OC)c4)n3)C2)cc1 (centres unmarked) [GSK1379748] | 54 |
| Cc1c(O)cccc1Nc1ccnc2ccc(C(F)(F)F)cc12.Cl [GW466413] | 5 |
| Cc1c(Cn2ccn3c(=O)cc(N4CCOCC4)nc23)cccc1C(F)(F)F [GSK2289044] | 21 |
| COC(=O)c1c(-c2ccccc2)c2cc(C(=O)O)ccc2c(=O)n1Cc1ccccc1 | 99.4 |
| Cl.c1ccc(-c2n[nH]cc2-c2ccnc(-c3ccc(CN4CCOCC4)cc3)c2)nc1 [GW776245] | 0 |
| Cc1cc(NCC(c2ccccc2)c2ccccc2)nc(NCc2ccc(C(F)(F)F)cc2)n1 [GW497681] | 21 |
| COc1cccc(-c2cc(-c3c[nH]nc3-c3ccccn3)ccn2)c1 [GW680338] | 8 |
| O=C(Nc1ccccc1)Nc1cccc(Oc2ccc3nccn3n2)c1 | 100 |
| Nc1ncnc2[nH]c(-c3ccccc3)nc12 [AH5015] | 42 |
